The text below walks through data of PubChem BioAssay (Tox21).

Assay [1] in a line: Nuclear factor erythroid 2-related factor 2/antioxidant responsive element (Nrf2/ARE) small molecule agonists: qHTS cell viability counter screen in human keratinocytes (AID 1919968; active = well fitted curve in the direction sought with a large enough effect in the repeat runs; an effect the other way counts as inactive or inconclusive; note: nearly all actives have a fitted effect of over 55% in size). An outline of the steps:
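Stably transfected HaCaT (KeratinoSens), 1,500/well. Test agents in DMSO were applied for 23 h, 37 C/5% CO2. CellTiter-Fluor was incubated 1 h before the fluorescence read.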

Assay [2] can be described thus: Nuclear factor erythroid 2-related factor 2/antioxidant responsive element (Nrf2/ARE) small molecule agonists: luciferase reporter gene qHTS assay in human keratinocytes (AID 1919969). Note: nearly all actives have a fitted effect of over 35% in size. In general terms: Reporter assays use an easily measured gene product as a stand-in for the process of interest.
Assay [3] addresses Gonadotropin-releasing hormone receptor (Homo sapiens) (UniProt P30968). The assay is described as follows: Human gonadotropin-releasing hormone receptor (GnRHR) small molecule agonists, calcium flux assay in GnRHR-HEK293 cells (AID 1920063). Note: nearly all actives have a fitted effect of over 35% in size. An outline of the steps: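 Stable human GnRHR HEK293 line. 18 h plating, then calcium dye for 1 h at 37 C. Agonist-mode compound addition from DMSO stocks; fluorescence monitored 3 min.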
(A change in cytosolic calcium serves as a functional read-out for many receptors and channels.)

The target of assay [4] is KiSS-1 receptor (Homo sapiens) (UniProt Q969F8). The experiment in a line: Human kisspeptin (KISS1R) small molecule agonists, calcium flux assay in KISS1R-HEK293 cells (AID 1920064; active = well fitted curve in the direction sought with a large enough effect in the repeat runs; an effect the other way counts as inactive or inconclusive). In a few lines: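 After overnight (18 h) culture at 37 C/5% CO2, human KISS1R-HEK293 cells received calcium dye for 1 h, then test compound; emission at 540 nm (excitation 480 nm) was tracked for 3 min.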

A short description of assay [5]: G protein-coupled receptor (GPCR) small molecule agonists, calcium flux assay: HEK293 wild type cell line counter screen (AID 1920065). In a few lines: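 Following 18 h incubation at 37 C/5% CO2, plates got calcium dye for 1 h; compounds, ATP or DMSO were then pinned in and fluorescence followed kinetically (480/540 nm).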
Assay [6] can be described thus: p53 small molecule agonists, cell-based qHTS assay with human liver microsomes (AID 1963577).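 Note: p53 response element beta-lactamase reporter cells with liver microsomes plus NADPH.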 An outline of the steps: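 Metabolically competent format: test substances, human liver microsomes and NADPH (both 0.5 mg/mL final) incubated with p53RE-bla cells 16 h at 37 C. Beta-lactamase reporter signal then quantified by fluorescence.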
Background: Quantitative high-throughput screening tests each substance at several concentrations.

Assay [7] is described as follows: p53 small molecule agonists, cell-based qHTS assay with rat liver microsomes (AID 1963578). In a few lines:
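Each plate received p53RE-bla cells, then compound, then rat liver microsomes and NADPH (both 0.5 mg/mL final). Plates were held 16 h at 37 C, and beta-lactamase activity was detected with LiveBLAzer over 2 h.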

Assay [8] in a line: p53 small molecule agonists, cell-based qHTS assay with human liver microsomes: qHTS cell viability counter screen (AID 1963579). Note: nearly all actives have a fitted effect of over 45% in size. In a few lines:
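Tox21 library compounds, delivered from DMSO stocks, were tested on p53RE-bla cells together with 0.5 mg/mL human liver microsomes and 0.5 mg/mL NADPH (final) over 16 h at 37 C; CellTiter-Glo luminescence served as the cytotoxicity measure.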

Assay [9] can be described thus: p53 small molecule agonists, cell-based qHTS assay with rat liver microsomes: qHTS cell viability counter screen (AID 1963580). Note: nearly all actives have a fitted effect of over 45% in size. In a few lines:
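After the beta-lactamase ratio was read, CellTiter-Glo was added to the same wells and luminescence measured at 30 min; cells had been treated 16 h at 37 C with compounds, rat liver microsomes and NADPH (0.5 mg/mL final each).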

The nature of assay [10]: p53 small molecule agonists, cell-based qHTS assay: qHTS cell viability counter screen (AID 1963581). Note: nearly all actives have a fitted effect of over 45% in size. In a few lines: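 qHTS counter screen: 16 h compound exposure at 37 C of p53RE-bla HCT-116 cells (4,000 per well, seeded 5 h prior), cell viability by ATP luminescence.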
A short description of assay [11]: p53 small molecule agonists, cell-based qHTS assay (AID 1963582; active = well fitted activation curve with a large enough effect in the signal ratio in the repeat runs, not every such curve was filed as active; the % refers to the signal ratio; note: potency is the fitted concentration of half-maximal effect). In a few lines:
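Measured: fluorescence from cleaved LiveBLAzer substrate. System: p53RE-bla cells, 16 h compound treatment at 37 C, 2 h substrate step at room temperature.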

The target of assay [12] is 5-hydroxytryptamine receptor 2A (Homo sapiens) (UniProt P28223). The assay is described as follows: 5-hydroxytryptamine receptor 2A (HTR2A) small molecule antagonists, cell-based qHTS assay (AID 1963586). Note: nearly all actives have a fitted effect of over 45% in size. In a few lines: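 CHO cells stably expressing human HTR2A were plated for 18 h at 37 C, then loaded with calcium dye for 1 h. Compounds were preincubated 5 min at room temperature before DOI (4 nM solution) was added. Kinetic fluorescence was read for 3 min.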

The target is the same in assay [13]. The assay is described as follows: 5-hydroxytryptamine receptor 2A (HTR2A) small molecule agonists, cell-based qHTS assay (AID 1963587). Note: nearly all actives have a fitted effect of over 30% in size. An outline of the steps: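 CHO cells stably expressing human HTR2A, plated 18 h, loaded with calcium dye 1 h at 37 C. Agonist mode: compounds added and intracellular calcium fluorescence recorded kinetically for 2 min at 1 sec intervals.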

Assay [14] concerns the target Muscarinic acetylcholine receptor M1 (Homo sapiens) (UniProt P11229). The assay is described as follows: Cholinergic receptor muscarinic 1 (CHRM1) small molecule antagonists, cell-based qHTS assay (AID 1963588). Note: nearly all actives have a fitted effect of over 40% in size. In a few lines: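 Compounds were tested at 15 concentrations in three independent runs. Dye-loaded CHRM1-CHO cells were exposed 5 min at room temperature before stimulation by acetylcholine added at 50nM. Intracellular calcium was read kinetically on FDSS for 3 min.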

Assay [15] concerns the target Beta-2 adrenergic receptor (Homo sapiens) (UniProt P07550). The experiment in a line: Adrenergic beta2 receptor (ADRB2) small molecule antagonists, cell-based qHTS assay (AID 1963592). Note: series mostly up to about 92 µM; nearly all actives have a fitted effect of over 50% in size. In a few lines: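 Assay format: CHO-ADRB2 cells, 18-20hr seeding at 37C/5% CO2, then compound plus 1nM isoproterenol agonist mix for 0.5hr RT. Homogeneous time-resolved fluorescence cAMP detection after 1hr, expressed as 665/615 nm ratio.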

Assay [16] has the same target. The experiment in a line: Adrenergic beta2 receptor (ADRB2) small molecule agonists, cell-based qHTS assay (AID 1963593).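 Note: CHO cells stably overexpressing human ADRB2.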 In a few lines: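 CHO cells stably over-expressing ADRB2 were plated overnight at 37C, then dosed with compounds plus a stimulation mix containing 100uM IBMX and 25uM Ro-20-1724 for 0.5hr at room temperature. cAMP was measured by HTRF competition, 1hr.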

Assay [17] deals with D(2) dopamine receptor (Homo sapiens) (UniProt P14416). The assay is described as follows: Dopamine D2 receptor (DRD2) small molecule agonists, cell-based qHTS assay (AID 1963594). Note: nearly all actives have a fitted effect of over 35% in size. An outline of the steps: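 HEK293 cells stably expressing human DRD2, pre-treated with PDE inhibitor Ro20-1724 (0.1 mM final) and compound 10 min at room temperature, then stimulated with NKH477 (200nM […]) for 30 min. cAMP read by HTRF (665/620 nm).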

Assay [18] has the same target. The experiment in a line: Dopamine D2 receptor (DRD2) small molecule antagonists, cell-based qHTS assay (AID 1963595; active = well fitted inhibition curve with a large enough effect in the signal ratio in the repeat runs, with a control signal flat; the % refers to the signal ratio). An outline of the steps:
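HTRF cAMP read-out at 665 and 620 nm emission (340 nm excitation). Antagonist mode: compounds were tested against 12 nM quinpirole in DRD2-HEK293 cells, with 200 nM NKH477 raising cAMP and 0.1 mM Ro20-1724 blocking its breakdown.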

The nature of assay [19]: cAMP Responsive Elements (CRE) small molecule agonists, cell-based qHTS assay (AID 1963590). An outline of the steps: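 Test agents in DMSO were incubated 3 h at 37 C/5% CO2 with CRE-bla HEK 293T cells seeded 18 h earlier; LiveBLAzer B/G FRET substrate was added and read after 2 h at room temperature.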
A short description of assay [20]: cAMP Responsive Elements (CRE) small molecule antagonists, cell-based qHTS assay (AID 1963591; active = well fitted inhibition curve with a large enough effect in the signal ratio in the repeat runs, not every such curve was filed as active; the % refers to the signal ratio). In a few lines: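 Reporter line CRE-bla HEK 293T in dialyzed-FBS DMEM; cells preincubated 18 h, treated 3 h with compound plus NKH477 (0.25 uM final); LiveBLAzer FRET, 2 h RT.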

Structures are written as SMILES. Where “and” joins values, the source holds several entries; their conditions need not be identical. Identical values can stand only once. Results filed as inconclusive are left out. Calls of active or inactive are those of the source. Unless noted, calls come from the whole dose curve.

D(2) dopamine receptor (Homo sapiens), sequence (P14416 whole entry, looked up): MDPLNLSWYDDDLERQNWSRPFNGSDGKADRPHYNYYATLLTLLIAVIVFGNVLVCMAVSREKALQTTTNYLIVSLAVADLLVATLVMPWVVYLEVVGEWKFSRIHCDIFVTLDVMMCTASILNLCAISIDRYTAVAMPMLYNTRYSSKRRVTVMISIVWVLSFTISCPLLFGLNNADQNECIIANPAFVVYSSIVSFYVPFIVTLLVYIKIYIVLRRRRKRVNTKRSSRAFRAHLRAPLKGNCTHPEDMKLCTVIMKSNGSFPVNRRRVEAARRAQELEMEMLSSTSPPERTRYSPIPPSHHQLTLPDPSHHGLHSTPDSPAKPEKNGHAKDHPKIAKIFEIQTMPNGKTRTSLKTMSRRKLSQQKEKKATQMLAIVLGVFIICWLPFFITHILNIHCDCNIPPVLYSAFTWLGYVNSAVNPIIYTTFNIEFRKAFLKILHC
KiSS-1 receptor (Homo sapiens), sequence (Q969F8 whole entry, looked up): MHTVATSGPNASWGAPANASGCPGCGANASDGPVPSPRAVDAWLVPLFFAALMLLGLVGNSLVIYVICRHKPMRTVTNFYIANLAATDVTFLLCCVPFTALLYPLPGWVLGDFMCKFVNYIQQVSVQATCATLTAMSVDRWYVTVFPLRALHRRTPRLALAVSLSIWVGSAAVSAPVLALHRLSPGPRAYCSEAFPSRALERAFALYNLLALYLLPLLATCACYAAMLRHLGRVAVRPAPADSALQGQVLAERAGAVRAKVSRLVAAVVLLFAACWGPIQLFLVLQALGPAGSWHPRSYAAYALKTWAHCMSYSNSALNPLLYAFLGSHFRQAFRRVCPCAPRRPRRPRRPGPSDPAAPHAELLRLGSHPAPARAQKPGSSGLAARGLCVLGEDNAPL
Beta-2 adrenergic receptor (Homo sapiens), sequence (P07550 whole entry, looked up): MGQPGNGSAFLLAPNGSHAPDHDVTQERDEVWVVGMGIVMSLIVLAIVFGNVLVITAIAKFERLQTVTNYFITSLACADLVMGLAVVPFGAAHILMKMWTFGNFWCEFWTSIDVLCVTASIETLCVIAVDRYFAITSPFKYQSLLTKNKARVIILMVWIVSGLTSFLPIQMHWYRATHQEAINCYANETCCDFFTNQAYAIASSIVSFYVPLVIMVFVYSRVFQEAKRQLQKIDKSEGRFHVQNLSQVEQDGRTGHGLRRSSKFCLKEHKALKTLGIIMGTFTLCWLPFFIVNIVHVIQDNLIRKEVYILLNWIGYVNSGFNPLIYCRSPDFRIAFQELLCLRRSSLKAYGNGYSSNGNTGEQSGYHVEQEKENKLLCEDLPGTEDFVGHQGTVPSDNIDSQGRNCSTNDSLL
Gonadotropin-releasing hormone receptor (Homo sapiens), sequence (P30968 whole entry, looked up): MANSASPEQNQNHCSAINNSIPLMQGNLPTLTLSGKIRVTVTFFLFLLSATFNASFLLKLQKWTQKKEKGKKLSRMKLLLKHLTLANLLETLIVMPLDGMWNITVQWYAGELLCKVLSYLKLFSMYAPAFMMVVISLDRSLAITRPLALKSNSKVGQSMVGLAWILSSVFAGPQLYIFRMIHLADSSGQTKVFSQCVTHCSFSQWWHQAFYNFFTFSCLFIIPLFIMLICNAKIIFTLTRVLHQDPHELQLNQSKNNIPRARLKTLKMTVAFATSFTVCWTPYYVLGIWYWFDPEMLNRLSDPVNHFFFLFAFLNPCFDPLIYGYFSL
Muscarinic acetylcholine receptor M1 (Homo sapiens), sequence (P11229 whole entry, looked up): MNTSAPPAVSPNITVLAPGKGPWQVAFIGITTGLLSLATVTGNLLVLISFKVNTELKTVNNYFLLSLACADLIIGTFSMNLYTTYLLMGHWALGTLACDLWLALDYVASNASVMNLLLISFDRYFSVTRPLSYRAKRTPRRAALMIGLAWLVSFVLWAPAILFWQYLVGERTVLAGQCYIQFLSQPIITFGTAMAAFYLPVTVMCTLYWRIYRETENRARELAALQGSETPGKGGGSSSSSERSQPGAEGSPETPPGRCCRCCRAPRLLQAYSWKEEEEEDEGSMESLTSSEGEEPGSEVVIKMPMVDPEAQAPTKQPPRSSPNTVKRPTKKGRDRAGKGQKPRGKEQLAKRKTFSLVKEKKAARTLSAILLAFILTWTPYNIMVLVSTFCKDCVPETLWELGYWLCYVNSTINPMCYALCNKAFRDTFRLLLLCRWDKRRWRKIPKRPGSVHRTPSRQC
5-hydroxytryptamine receptor 2A (Homo sapiens), sequence (P28223 whole entry, looked up): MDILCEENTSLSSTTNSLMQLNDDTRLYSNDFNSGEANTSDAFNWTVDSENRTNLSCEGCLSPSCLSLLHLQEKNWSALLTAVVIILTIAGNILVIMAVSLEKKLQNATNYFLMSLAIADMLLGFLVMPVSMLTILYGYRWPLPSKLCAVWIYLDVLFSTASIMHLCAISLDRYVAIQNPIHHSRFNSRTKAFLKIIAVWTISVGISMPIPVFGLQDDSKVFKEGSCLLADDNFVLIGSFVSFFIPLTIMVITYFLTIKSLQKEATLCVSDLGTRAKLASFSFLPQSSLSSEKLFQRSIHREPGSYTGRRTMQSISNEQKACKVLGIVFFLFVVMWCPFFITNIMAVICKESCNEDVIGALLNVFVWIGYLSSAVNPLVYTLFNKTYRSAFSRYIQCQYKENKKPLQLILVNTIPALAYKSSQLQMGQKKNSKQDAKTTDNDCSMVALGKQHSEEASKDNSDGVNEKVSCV

Regarding `C[C@]12C[C@H](O)[C@H]3[C@@H](CCC4=CC(=O)CC[C@@]43C)[C@@H]1CC[C@@H]2C(=O)CO`, the Potency result in [1], in [2], in [3], in [4], in assay [5] and in [6] was “inactive” in each case. Besides, the Potency entry in [7], in assay [8], in assay [9], in assay [10], in assay [11] and in [12] was “inactive” throughout. Also, the Potency entry in assay [13], in assay [14], in assay [15], in assay [16], in [17] and in assay [18] was “inactive” throughout.
In the case of `CC1Cc2ccccc2N1NC(=O)c1ccc(Cl)c(S(N)(=O)=O)c1` (configuration not stated), the Potency entry in [1], in [2], in assay [3], in assay [4], in [5] and in assay [6] was “inactive” throughout. Also, the Potency result in assay [7], in [8], in [9], in assay [10], in [11] and in [19] was “inactive” each time. The Potency result in assay [20], in [15], in assay [16], in assay [17] and in assay [18] was “inactive” throughout.
Consider `Cc1[nH]c(=O)c(C#N)cc1-c1ccncc1`, for which the Potency result in [1], in assay [2], in [3], in assay [4], in assay [5] and in assay [6] was “inactive” each time. For the same compound, the Potency result in assay [7], in [8], in assay [9], in [10], in assay [11] and in assay [19] was “inactive” in each case. Also, the Potency entry in [20], in assay [15], in assay [16], in assay [17] and in assay [18] was “inactive” each time.
Regarding `S=c1nc[nH]c2nc[nH]c12`, the Potency result in assay [1], in assay [2], in [3], in assay [4], in assay [5] and in assay [6] was “inactive” in each case. The Potency result in assay [7], in assay [8], in [9], in [10], in [19] and in [20] was “inactive” each time. For the same compound, the Potency entry in [15], in assay [17] and in assay [18] was “inactive” throughout. For the same compound, the Potency in [11] was 9.99 µM (active) and 7.93 µM (active).
Turning to `CCCCC(CC)COC(=O)C(C#N)=C(c1ccccc1)c1ccccc1` (configuration not stated), the Potency result in assay [1], in assay [2], in [3], in assay [4], in [5] and in assay [6] was “inactive” each time. For the same compound, the Potency result in assay [7], in assay [8], in assay [9], in assay [10], in assay [11] and in assay [13] was “inactive” each time. Moreover, the Potency result in [14], in [19], in assay [20], in [15], in assay [16] and in [17] was “inactive” throughout. Also, the Potency entry in assay [18] was “inactive”.
As to `O=C(OCCOCCOC(=O)c1ccccc1)c1ccccc1`, the Potency entry in [1], in assay [2], in assay [3], in assay [4], in [5] and in assay [6] was “inactive” in each case. Moreover, the Potency entry in [7], in assay [8], in [9], in [10], in assay [11] and in assay [13] was “inactive” each time. Further, the Potency result in [19], in assay [20], in [15] and in [17] was “inactive” in each case.
Regarding `CC(C)(Oc1ccc(C2CC2(Cl)Cl)cc1)C(=O)O` (configuration not stated), the Potency result in assay [1], in assay [2], in [3], in assay [4], in assay [5] and in assay [6] was “inactive” each time. In addition, the Potency entry in assay [7], in assay [8], in [9], in assay [10], in assay [11] and in assay [19] was “inactive” each time. For the same compound, the Potency entry in assay [20], in assay [15], in [16], in [17] and in assay [18] was “inactive” in each case.
`C[C@]12C=CC(=O)C=C1CC[C@@H]1[C@@H]2[C@@H](O)C[C@@]2(C)[C@H]1CC[C@]2(O)C(=O)CO`: the Potency result in assay [1], in [2], in [3], in [4], in assay [5] and in assay [6] was “inactive” in each case. Moreover, the Potency entry in [7], in assay [8], in assay [9], in assay [10], in [11] and in assay [19] was “inactive” each time. Besides, the Potency entry in assay [20], in assay [15], in [16], in assay [17] and in [18] was “inactive” each time.
